In ChEMBL document CHEMBL4649982, “Selective targeting of Bromodomains of the Bromodomain-PHD Fingers family impairs osteoclast differentiation” (ACS Chem Biol, 2017):
Several values for one entry are separate records, joined by “and”; a condition that tells them apart may be missing. Identical values can stand only once.

Key:
[1] = target: Bromodomain-containing protein 4 (Homo sapiens) (UniProt O60885); details: Compound concentration 10.0 uM, Protein concentration 2.0 uM
[2] = target: T1, Transcription intermediary factor 1-alpha (Homo sapiens) (UniProt O15164); details: Compound concentration 10.0 uM, Protein concentration 2.0 uM
T1 sequence (whole entry): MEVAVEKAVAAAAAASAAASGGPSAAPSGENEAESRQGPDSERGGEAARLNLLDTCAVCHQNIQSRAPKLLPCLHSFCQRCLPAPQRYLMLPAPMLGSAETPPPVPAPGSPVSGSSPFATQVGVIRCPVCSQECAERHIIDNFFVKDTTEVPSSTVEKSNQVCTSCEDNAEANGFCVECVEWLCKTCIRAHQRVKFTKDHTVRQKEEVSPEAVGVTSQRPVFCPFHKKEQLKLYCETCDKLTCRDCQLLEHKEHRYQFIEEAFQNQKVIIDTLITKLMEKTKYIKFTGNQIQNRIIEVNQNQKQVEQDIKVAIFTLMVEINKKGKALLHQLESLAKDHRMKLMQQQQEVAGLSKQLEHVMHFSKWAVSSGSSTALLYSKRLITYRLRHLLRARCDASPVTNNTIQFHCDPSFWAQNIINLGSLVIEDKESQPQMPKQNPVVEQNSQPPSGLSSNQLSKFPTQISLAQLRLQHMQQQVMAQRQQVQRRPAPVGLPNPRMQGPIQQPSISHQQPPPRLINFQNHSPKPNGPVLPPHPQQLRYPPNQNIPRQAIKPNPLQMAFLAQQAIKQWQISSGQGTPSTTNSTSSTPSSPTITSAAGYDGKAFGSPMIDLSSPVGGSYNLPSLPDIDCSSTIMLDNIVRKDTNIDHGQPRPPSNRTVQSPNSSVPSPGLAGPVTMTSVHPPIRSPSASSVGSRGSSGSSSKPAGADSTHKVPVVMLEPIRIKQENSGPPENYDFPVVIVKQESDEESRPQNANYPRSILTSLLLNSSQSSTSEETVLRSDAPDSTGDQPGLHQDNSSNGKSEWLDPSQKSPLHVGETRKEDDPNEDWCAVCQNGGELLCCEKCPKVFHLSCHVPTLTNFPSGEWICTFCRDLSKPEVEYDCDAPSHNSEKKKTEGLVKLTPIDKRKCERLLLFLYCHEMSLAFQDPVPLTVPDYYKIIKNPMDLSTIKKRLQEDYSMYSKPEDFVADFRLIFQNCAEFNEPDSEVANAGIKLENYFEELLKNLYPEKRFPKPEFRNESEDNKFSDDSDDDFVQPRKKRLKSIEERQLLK

COc1cc2c(cc1NS(=O)(=O)c1ccc(Br)cc1C)n(C)c(=O)n2C
ΔTm [1]: 1.42 °C and 2.26 °C
ΔTm [2]: 2.87 °C
